Assay in all cases: DAPPL (digital affinity profiling via proximity ligation, sequencing); 10 mM Tris-HCl pH 7.5, 50 mM NaCl, 1 mM DTT, 4% glycerol, room temperature, 30 min; GST-TFs on glutathione beads, 16-mer random dsDNA library, 0.1% formaldehyde crosslink after washing; high values mean tight binding
For one experiment, the target named is T1, FEV (Homo sapiens, UniProt Q99581 1-238).
T1 sequence: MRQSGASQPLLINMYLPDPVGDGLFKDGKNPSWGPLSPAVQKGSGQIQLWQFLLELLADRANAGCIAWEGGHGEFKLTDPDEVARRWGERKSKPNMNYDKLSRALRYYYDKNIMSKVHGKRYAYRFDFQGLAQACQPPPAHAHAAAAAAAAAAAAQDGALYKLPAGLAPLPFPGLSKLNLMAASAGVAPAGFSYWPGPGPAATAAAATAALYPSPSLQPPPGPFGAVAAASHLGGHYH
Particulars: protein: recombinant; tags: N-terminal GST; dsDNA, one strand shown. Put shortly:
(§1)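 A tag-only sample was pooled with DNA-barcoded human transcription factors that had been expressed in yeast as GST fusions and captured on glutathione beads. The pools were incubated for 30 min at room temperature with 200 nmole of a random double-stranded 16-mer DNA library in Tris/NaCl/DTT/glycerol buffer, then washed, crosslinked with 0.1% formaldehyde, proximity-ligated (BsaI/T4 ligase, 1 h, 37 °C), PCR-amplified and sequenced on an Illumina NextSeq500. Binding signal is each hexamer's read frequency for a factor divided by its frequency for the tag-only sample.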

The next experiment addresses ETV5 (Homo sapiens, UniProt P41161 1-510). Particulars: protein: recombinant; tags: N-terminal GST; dsDNA, one strand shown. Put shortly:
as §1

The target in a further experiment is HSF1 (Homo sapiens, UniProt Q00613 1-529). As to conditions: protein: recombinant; tags: N-terminal GST; chain copies: 3; dsDNA, one strand shown. Put shortly:
as §1

For a further experiment, the target named is T2, SPIC (Homo sapiens, UniProt Q8N5J4 1-248).
T2 sequence: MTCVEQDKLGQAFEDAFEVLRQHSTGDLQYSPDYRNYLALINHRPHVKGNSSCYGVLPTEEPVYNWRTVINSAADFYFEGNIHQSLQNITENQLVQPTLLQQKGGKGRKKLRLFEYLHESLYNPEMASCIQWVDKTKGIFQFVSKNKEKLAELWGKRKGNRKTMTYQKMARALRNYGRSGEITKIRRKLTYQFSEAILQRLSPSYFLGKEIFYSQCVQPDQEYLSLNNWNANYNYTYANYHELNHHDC
As to conditions: protein: recombinant; tags: N-terminal GST; dsDNA, one strand shown. Put shortly:
as §1

The next experiment concerns the target ELF4 (Homo sapiens, UniProt Q99607 1-663). Particulars: protein: recombinant; tags: N-terminal GST; dsDNA, one strand shown. Put shortly:
as §1

A further experiment concerns the target T3, ELK4 (Homo sapiens, UniProt P28324-2 1-405).
T3 sequence: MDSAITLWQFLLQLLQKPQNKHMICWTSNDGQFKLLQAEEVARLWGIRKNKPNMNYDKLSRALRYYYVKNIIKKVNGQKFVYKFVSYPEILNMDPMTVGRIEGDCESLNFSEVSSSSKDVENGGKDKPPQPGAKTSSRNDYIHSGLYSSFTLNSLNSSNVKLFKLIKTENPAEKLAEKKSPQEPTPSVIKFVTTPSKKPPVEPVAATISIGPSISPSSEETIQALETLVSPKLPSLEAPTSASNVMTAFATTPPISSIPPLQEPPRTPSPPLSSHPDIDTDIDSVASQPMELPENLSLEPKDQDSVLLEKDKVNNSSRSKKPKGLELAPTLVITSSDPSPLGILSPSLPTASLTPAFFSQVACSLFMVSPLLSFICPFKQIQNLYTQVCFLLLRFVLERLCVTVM
As to conditions: protein: recombinant; tags: N-terminal GST; dsDNA, one strand shown. Put shortly: as §1

The next experiment deals with T4, ETV2 (Homo sapiens, UniProt O00321 1-342).
T4 sequence: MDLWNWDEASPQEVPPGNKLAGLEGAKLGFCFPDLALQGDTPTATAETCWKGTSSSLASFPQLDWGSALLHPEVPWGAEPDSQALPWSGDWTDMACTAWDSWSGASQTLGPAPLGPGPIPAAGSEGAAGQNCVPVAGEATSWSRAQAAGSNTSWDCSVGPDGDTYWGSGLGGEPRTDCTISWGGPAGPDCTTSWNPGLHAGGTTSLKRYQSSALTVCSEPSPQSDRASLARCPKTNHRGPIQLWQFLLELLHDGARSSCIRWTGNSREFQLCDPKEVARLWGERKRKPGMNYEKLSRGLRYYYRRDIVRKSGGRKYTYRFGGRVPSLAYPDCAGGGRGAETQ
As to conditions: protein: recombinant; tags: N-terminal GST; dsDNA, one strand shown. Put shortly: as §1

The next experiment deals with T5, ELF3 (Homo sapiens, UniProt P78545 1-371).
T5 sequence: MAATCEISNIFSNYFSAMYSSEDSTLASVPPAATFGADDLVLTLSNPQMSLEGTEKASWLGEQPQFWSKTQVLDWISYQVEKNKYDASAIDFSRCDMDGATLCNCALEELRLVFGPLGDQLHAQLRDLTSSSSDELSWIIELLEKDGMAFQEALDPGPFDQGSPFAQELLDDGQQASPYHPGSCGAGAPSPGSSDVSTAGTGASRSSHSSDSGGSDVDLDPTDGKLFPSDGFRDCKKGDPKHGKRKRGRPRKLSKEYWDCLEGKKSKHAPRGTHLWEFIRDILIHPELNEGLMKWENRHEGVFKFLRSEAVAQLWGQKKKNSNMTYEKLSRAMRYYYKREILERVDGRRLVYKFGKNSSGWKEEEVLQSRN
Particulars: protein: recombinant; tags: N-terminal GST; dsDNA, one strand shown. Put shortly: as §1

A further experiment deals with CRX (Homo sapiens, UniProt O43186 1-299). As to conditions: protein: recombinant; tags: N-terminal GST; dsDNA, one strand shown. Put shortly:
as §1

A further experiment deals with ETV1 (Homo sapiens, UniProt P50549 1-477). As to conditions: protein: recombinant; tags: N-terminal GST; dsDNA, one strand shown. Put shortly:
as §1

For the next experiment, the target named is T6, ERF (Homo sapiens, UniProt P50548 1-548).
T6 sequence: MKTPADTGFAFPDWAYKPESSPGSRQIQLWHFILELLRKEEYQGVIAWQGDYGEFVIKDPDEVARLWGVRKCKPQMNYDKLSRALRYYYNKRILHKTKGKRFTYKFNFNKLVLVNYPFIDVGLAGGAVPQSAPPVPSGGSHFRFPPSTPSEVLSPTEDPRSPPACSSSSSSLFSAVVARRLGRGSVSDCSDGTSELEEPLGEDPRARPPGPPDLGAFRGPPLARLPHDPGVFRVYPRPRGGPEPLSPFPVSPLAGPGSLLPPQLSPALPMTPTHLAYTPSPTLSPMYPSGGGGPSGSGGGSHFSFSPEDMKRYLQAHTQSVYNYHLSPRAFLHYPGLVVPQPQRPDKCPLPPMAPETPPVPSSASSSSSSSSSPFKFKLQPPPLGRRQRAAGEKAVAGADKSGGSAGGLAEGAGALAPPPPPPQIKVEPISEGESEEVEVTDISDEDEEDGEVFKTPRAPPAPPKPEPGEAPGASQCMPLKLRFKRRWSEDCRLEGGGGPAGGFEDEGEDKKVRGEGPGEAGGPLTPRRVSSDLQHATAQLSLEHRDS
As to conditions: protein: recombinant; tags: N-terminal GST; dsDNA, one strand shown. Put shortly:
as §1

The target of the next experiment is T7, ETV3L (Homo sapiens, UniProt Q6ZN32 1-361).
T7 sequence: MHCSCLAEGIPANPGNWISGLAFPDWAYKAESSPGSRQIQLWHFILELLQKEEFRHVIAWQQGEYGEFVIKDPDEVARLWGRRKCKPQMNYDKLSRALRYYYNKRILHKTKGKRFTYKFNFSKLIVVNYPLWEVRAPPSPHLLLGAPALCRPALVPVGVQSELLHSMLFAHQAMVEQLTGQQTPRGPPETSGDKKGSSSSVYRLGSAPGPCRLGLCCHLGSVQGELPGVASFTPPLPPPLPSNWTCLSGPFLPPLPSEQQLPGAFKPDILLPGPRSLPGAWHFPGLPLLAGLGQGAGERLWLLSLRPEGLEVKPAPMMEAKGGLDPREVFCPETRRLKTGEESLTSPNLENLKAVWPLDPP
Particulars: protein: recombinant; tags: N-terminal GST; dsDNA, one strand shown. Put shortly:
as §1

Another experiment concerns the target T8, ETS2 (Homo sapiens, UniProt P15036 1-469).
T8 sequence: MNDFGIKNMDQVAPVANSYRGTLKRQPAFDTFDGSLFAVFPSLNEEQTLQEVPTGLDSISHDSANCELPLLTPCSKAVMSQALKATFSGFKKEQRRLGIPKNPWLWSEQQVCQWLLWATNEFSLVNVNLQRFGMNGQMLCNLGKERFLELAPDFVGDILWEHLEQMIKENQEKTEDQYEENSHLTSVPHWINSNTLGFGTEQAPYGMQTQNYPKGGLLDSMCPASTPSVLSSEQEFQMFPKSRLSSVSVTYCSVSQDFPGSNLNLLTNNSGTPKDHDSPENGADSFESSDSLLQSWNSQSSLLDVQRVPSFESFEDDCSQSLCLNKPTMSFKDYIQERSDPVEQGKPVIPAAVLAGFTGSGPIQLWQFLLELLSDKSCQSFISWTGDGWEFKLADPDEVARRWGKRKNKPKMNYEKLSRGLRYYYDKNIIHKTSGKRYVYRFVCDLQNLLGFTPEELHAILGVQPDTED
Particulars: protein: recombinant; tags: N-terminal GST; dsDNA, one strand shown. Put shortly:
as §1

A further experiment addresses T9, SPDEF (Homo sapiens, UniProt O95238 1-335).
T9 sequence: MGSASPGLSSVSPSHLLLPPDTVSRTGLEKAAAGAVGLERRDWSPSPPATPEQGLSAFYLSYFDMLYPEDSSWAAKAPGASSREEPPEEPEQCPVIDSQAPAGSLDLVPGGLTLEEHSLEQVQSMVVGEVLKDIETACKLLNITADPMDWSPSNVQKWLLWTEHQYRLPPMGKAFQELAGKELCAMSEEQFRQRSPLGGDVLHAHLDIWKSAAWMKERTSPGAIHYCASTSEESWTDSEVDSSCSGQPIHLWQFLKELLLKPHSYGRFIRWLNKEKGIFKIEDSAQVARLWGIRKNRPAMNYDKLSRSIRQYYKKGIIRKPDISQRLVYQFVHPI
Particulars: protein: recombinant; tags: N-terminal GST; dsDNA, one strand shown. Put shortly: as §1

A further experiment concerns the target T10, ETV7 (Homo sapiens, UniProt Q9Y603 1-341).
T10 sequence: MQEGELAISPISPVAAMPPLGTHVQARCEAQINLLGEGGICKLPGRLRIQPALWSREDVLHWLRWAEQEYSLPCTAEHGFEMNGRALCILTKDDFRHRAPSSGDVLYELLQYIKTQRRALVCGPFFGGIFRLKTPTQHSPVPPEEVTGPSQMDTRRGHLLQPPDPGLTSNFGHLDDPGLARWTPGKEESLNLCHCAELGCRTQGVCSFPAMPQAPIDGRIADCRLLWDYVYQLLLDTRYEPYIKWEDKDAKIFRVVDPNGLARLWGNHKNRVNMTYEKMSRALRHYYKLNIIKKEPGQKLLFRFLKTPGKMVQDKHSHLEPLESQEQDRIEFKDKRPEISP
As to conditions: protein: recombinant; tags: N-terminal GST; dsDNA, one strand shown. Put shortly:
as §1

The next experiment has as its target T11, ELF5 (Homo sapiens, UniProt Q9UKW6-2 1-255).
T11 sequence: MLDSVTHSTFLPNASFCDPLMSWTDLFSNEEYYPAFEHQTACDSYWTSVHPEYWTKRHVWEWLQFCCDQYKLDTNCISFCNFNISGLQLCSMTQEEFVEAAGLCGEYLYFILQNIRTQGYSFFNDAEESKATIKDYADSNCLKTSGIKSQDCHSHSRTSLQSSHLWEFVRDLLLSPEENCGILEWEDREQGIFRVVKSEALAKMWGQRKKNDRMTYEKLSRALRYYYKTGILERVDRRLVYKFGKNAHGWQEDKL
Particulars: protein: recombinant; tags: N-terminal GST; dsDNA, one strand shown. Put shortly:
as §1

Another experiment concerns the target T12, ETV3 (Homo sapiens, UniProt P41162-2 1-143).
T12 sequence: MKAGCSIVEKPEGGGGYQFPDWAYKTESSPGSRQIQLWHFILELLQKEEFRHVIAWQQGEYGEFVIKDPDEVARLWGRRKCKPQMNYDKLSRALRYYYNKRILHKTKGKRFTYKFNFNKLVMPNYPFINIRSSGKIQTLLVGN
Particulars: protein: recombinant; tags: N-terminal GST; dsDNA, one strand shown. Put shortly:
as §1

In a further experiment the target is ETV6 (Homo sapiens, UniProt P41212 1-452). As to conditions: protein: recombinant; tags: N-terminal GST; dsDNA, one strand shown. Put shortly:
as §1

Drawing on article PMC7862700, “An all-to-all approach to the identification of sequence-specific readers for epigenetic DNA modifications on cytosine”, this text covers binding signal for one sequence.

Chain of HSF1 (Q00613 whole entry): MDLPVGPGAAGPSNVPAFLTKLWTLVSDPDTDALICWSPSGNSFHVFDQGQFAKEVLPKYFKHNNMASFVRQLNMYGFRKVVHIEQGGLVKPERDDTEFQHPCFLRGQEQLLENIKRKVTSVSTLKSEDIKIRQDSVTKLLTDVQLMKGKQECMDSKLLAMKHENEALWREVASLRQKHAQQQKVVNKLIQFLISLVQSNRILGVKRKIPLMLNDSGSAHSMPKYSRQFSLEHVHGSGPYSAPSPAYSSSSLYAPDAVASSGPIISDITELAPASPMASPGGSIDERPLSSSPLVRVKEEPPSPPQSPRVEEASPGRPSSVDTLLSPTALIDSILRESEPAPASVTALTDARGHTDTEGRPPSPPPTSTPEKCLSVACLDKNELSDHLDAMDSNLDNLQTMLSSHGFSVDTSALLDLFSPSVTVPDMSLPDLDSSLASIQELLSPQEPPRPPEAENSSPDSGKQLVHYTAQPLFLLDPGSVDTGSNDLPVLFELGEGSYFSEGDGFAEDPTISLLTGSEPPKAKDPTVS
Chain of ELF4 (Q99607 whole entry): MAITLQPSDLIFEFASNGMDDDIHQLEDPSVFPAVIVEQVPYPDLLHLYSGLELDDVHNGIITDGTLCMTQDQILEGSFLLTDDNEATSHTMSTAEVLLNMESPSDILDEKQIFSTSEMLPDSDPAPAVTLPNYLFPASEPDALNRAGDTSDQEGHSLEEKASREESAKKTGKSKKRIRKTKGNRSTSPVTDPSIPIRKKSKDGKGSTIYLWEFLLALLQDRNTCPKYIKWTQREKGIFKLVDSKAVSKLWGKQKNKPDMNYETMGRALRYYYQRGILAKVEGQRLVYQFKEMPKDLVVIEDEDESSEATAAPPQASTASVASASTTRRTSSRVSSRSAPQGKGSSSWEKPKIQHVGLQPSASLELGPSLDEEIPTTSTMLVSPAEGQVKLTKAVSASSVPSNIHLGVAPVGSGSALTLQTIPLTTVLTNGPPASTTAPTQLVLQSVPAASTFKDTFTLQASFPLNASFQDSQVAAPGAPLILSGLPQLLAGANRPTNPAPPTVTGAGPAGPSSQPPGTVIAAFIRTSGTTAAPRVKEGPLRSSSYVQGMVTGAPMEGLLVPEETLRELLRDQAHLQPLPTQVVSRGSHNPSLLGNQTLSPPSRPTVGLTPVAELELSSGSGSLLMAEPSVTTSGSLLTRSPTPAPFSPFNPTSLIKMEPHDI
Chain of ETV6 (P41212 whole entry): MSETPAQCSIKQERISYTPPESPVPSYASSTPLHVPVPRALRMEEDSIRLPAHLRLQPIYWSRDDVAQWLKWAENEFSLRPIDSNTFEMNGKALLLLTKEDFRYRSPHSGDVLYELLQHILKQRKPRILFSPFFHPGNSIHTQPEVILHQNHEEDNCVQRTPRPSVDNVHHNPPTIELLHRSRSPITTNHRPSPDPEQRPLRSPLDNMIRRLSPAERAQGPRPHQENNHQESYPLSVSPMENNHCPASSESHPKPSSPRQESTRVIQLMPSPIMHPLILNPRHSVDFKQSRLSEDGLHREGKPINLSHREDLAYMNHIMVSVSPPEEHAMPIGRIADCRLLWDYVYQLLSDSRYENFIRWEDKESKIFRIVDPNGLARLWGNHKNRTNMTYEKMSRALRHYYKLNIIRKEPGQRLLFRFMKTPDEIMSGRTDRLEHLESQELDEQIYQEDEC
Chain of CRX (O43186 whole entry): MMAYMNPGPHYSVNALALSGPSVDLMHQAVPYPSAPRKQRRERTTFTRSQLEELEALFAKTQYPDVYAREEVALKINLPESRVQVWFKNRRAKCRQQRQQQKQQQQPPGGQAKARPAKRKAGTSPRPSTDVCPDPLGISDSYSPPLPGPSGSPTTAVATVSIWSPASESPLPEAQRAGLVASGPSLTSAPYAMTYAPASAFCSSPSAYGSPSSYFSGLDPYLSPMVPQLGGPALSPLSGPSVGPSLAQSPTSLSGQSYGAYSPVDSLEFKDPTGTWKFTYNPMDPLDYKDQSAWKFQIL
Chain of ETV1 (P50549 whole entry): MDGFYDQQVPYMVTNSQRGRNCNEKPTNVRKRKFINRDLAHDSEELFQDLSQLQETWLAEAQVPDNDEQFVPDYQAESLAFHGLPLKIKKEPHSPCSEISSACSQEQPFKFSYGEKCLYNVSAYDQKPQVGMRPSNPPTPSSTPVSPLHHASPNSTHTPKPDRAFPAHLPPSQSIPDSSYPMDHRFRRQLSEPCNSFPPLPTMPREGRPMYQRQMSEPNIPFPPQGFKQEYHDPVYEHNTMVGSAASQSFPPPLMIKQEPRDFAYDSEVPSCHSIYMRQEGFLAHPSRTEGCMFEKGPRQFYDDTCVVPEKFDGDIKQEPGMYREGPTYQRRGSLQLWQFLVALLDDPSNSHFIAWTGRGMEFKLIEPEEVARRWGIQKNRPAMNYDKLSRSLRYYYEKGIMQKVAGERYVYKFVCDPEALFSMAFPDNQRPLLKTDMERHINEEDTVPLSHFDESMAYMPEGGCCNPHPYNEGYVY
Chain of ETV5 (P41161 whole entry): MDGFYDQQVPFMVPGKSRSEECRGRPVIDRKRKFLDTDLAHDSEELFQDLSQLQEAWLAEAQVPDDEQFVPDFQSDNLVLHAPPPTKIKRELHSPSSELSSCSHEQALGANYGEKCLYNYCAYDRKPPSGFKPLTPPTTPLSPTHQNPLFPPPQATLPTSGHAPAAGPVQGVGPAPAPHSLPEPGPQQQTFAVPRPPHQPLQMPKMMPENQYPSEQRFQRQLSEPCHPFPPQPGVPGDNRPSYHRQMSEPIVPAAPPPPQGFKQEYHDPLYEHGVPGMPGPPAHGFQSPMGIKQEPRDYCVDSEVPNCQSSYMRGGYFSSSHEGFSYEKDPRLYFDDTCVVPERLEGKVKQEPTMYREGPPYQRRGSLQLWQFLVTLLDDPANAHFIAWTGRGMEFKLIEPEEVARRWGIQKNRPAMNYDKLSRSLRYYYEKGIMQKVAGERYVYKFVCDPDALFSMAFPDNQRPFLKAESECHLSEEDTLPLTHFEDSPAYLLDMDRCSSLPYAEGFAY

As for CAATAC, the binding signal is 1.27 fold enrichment (6-mer frequency, TF over GST control) in the experiment with FEV; 1.26 fold enrichment (6-mer frequency, TF over GST control) with ETV5; 1.07 fold enrichment (6-mer frequency, TF over GST control) with HSF1; 1.16 fold enrichment (6-mer frequency, TF over GST control) with SPIC; 1.23 fold enrichment (6-mer frequency, TF over GST control) with ELF4; 1.39 fold enrichment (6-mer frequency, TF over GST control) with ELK4. The binding signal in the experiment with ETV2 was 1.22 fold enrichment (6-mer frequency, TF over GST control); with ELF3, 1.29 fold enrichment (6-mer frequency, TF over GST control); in the experiment with CRX it was 1.04 fold enrichment (6-mer frequency, TF over GST control); in the experiment with ETV1 it was 1.3 fold enrichment (6-mer frequency, TF over GST control); in the experiment with ERF, 1.38 fold enrichment (6-mer frequency, TF over GST control); with ETV3L, 1.3 fold enrichment (6-mer frequency, TF over GST control). The binding signal was 1.22 fold enrichment (6-mer frequency, TF over GST control) with ETS2; 1.23 fold enrichment (6-mer frequency, TF over GST control) in the experiment with SPDEF; 1.35 fold enrichment (6-mer frequency, TF over GST control) in the experiment with ETV7; 1.18 fold enrichment (6-mer frequency, TF over GST control) in the experiment with ELF5; 1.29 fold enrichment (6-mer frequency, TF over GST control) with ETV3; 1.22 fold enrichment (6-mer frequency, TF over GST control) in the experiment with ETV6.
